Screening results from PubChem BioAssay.
CYP2C19 inh = inhibitors of human CYP2C19; CYP2C19 Supersomes, luciferin-H EGE luminescence, 30 min; inhibition, % at 5 µM; 96,000 compounds, 21% hits; P33261;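 active = CYP2C19 inhibition above a set limit at 5 µM in the primary screen, cut at about 50% in these data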;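 note: plate controls were negative control wells for no effect and 2.5 mM tranylcypromine positive control for full effect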
CYP2C9 act = activators of human CYP2C9 | P11712 | recombinant CYP2C9, luciferin-H conversion, luminescence; active compounds read high; factor 1 = untreated enzyme, 0 = blocked | 96,000 compounds, 1.4% hits | AID 1024 | activation factor at 5 µM;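 active = activation factor of 2 or more for CYP2C9 at a 5 µM dose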;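 note: 0 = sulfaphenazole-blocked wells and 1 = vehicle-only wells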
Target sequence (P11712 whole entry, looked up): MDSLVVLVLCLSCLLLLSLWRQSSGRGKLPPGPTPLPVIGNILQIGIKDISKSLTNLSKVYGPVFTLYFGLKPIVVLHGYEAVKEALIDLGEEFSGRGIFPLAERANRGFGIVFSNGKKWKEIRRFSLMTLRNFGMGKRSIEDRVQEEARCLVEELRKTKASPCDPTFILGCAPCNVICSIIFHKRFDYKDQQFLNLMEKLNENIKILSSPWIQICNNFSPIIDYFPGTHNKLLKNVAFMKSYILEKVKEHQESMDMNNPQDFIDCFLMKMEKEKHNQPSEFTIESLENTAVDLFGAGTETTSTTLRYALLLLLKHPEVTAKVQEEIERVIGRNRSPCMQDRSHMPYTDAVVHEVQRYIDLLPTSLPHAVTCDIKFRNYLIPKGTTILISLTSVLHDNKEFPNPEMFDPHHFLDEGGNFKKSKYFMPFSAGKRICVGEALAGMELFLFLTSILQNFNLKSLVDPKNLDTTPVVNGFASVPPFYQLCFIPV
CYP2C19 activ = increases human CYP2C19 enzyme activity | 96,000 tested, under 10 active | activation factor at 5 µM | recombinant CYP2C19, luciferin-H EGE luminescence; active compounds read high; 0 = fully inhibited enzyme, 1 = untreated enzyme | AID 1025;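 active = activation factor of at least 2 at 5 µM in the primary screen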;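 note: 0 = wells with 2.5 mM tranylcypromine and 1 = vehicle-only wells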
PLAP activator = activators of human placental alkaline phosphatase | P05187 | AID 696 | 96,000 compounds, 1.2% hits | purified PLAP enzyme, luminescent substrate read-out; active compounds read high | activation fold at 20 µM; in the data active = activation fold above about 2
CYP2C9 inhib = blocks human cytochrome P450 2C9. 96,000 compounds, 20% hits. P11712. CYP2C9 Supersomes, luciferin-H conversion, luminescence. inhibition, % at 5 µM;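 active = blocking of liver enzyme CYP2C9 beyond about 50% at 5 µM, limit read from the data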
* marks the source's active call; other numbers are inactive results. Shown are actives, neighbours in structure and some others; about 31% of the full set was active somewhere.

SMILES | CYP2C19 inh | CYP2C9 act | CYP2C19 activ | PLAP activator | CYP2C9 inhib
Cc1nc(N2CCN(C(c3ccccc3)c3ccccc3)CC2)[nH]c(=O)c1C | -1.4 | 1.1 | 1 | 0.9 | -5.1
Cc1cc(C)c2nc(N3CCC(C(=O)N4CCN(C(=O)c5ccco5)CC4)CC3)sc2c1 | 52.1* | 0.5 | 0.5 | 1.6 | 51.9*
c1ccc2c(c1)nnn1c3ccccc3nc21 | 72.9* | 0.4 | 0.3 | 1 | 61.5*
Nc1cc(C(=O)O)ccc1Nc1ccc(F)c(F)c1 | 2.2 | 1.1 | 1 | 1.2 | -9.7
O=C(CSc1nnc(Cn2c(=O)sc3ccccc32)n1CCc1ccccc1)N1CCOCC1 | 0.6 | 0.9 | 1 | 1.5 | 11.1
O=C(Cc1ccc2c(c1)OCCO2)c1c(O)cc(O)cc1O | 93.7* | 0 | 0.1 | 1.8 | 95.9*
CC1(c2ccccc2)NC(=O)N(CC(=O)N2CCOCC2)C1=O (centres undefined) | 13.2 | 1 | 0.9 | 0.9 | -1.3
C/C(=N\NC(=S)NC(C)C)c1ccc(-n2ccnc2)cc1 | 90.1* | 0 | 0.1 | 1 | 99.1*
CCC(=O)N1CCc2cc(S(=O)(=O)Nc3ccc4c(c3)OCCO4)ccc21 | 33.3 | 0.4 | 0.7 | 1.1 | 58.5*
COC(=O)c1cc(OC)c(OC)cc1NC(=O)CC1CCCCC1 | 22.7 | 0.5 | 0.8 | 1.5 | 51.1*
COc1ccccc1NC(=O)C1=C(C)NC(SCC(=O)c2ccc(C)cc2)=C(C#N)C1c1ccco1 (centres undefined) | 84.2* | 0.1 | 0.2 | 1.6 | 89.9*
COc1ccc(CCNC(=O)COC(=O)c2cnccn2)cc1 | 35.1 | 0.8 | 0.6 | 1.2 | 19.2
O=c1c2c3c(sc2ncn1Cc1ccc(F)cc1)CCC3 | 80.6* | 0.2 | 0.2 | 0.8 | 78.2*
COC(=O)CSc1nnc(CNc2ccc(Cl)cc2)n1Cc1ccccc1 | 96.6* | 0.1 | 0 | 1.6 | 92.3*
Cn1c(=O)oc2cc(S(=O)(=O)Nc3ccc4c(c3)OCCO4)ccc21 | 26.9 | 0.8 | 0.7 | 1.1 | 17.5
Cc1cc(/C=N/n2cnnc2)c(C)n1-c1ccc2c(c1)OCO2 | 100.2* | 0.1 | 0 | 1.1 | 88.4*
COC(=O)c1cc(Br)c(=O)n(CCC2=CCCCC2)c1 | 96.3* | 0.2 | 0 | 0.8 | 84.6*
O=C(Nc1cccc(Br)c1)c1ccn[nH]1 | 16.0 | 1.1 | 0.8 | 1.3 | -6.0
Cc1cc2nnc(SCc3ccccc3)n2c(N)n1 | 26.2 | 0.7 | 0.7 | 0.9 | 27.4
FC(F)(F)c1nc2ccccc2nc1N/N=C\c1ccccc1 | 20.7 | 0.8 | 0.8 | 0.9 | 24.8
O=C(c1ccco1)N1CCCN(C(=O)c2ccco2)CC1 | 15.2 | 1.2 | 0.8 | 0.8 | -19.4
COc1ccc(S(=O)(=O)Nc2cc3c4c(oc3c3ccccc23)CCCC4=O)cc1 | 45.5 | 0.2 | 0.5 | 1.2 | 82.5*
CC1CCN(C(=O)COC(=O)c2ccc(Br)o2)CC1 | 60.5* | 1 | 0.4 | 1 | 3.4
COC(=O)C1=C(C)NC2=C(C(=O)CCC2)C1c1cn(Cc2ccc(Cl)cc2Cl)nc1-c1ccccc1 (centres undefined) | 52.8* | 0.3 | 0.5 | 1.4 | 73.0*
O=C1Cc2cccc3cccc1c23 | 2.1 | 1.1 | 1 | 1 | -9.1
SMILES | CYP2C19 inh | CYP2C9 act | CYP2C19 activ | PLAP activator | CYP2C9 inhib
COc1ccc(C2C3=C(CC(c4ccco4)CC3=O)Nc3ccccc3N2C(C)=O)cc1 (centres undefined) | 48.1 | 0.2 | 0.5 | 1.6 | 81.2*
COc1ccc(NCc2n[nH]nc2-c2ccccc2)cc1Cl | 96.9* | 0.1 | 0 | 1.7 | 86.0*
COc1ccc(C2OC(=O)c3ccccc3S2)cc1 (centres undefined) | 30.5 | 1 | 0.7 | 1 | 2.6
COC(=O)c1cc(Br)c(=O)n(-c2ccccc2F)c1 | 50.6* | 1 | 0.5 | 1 | -1.6
Cc1ccccc1-n1nc(C)c2cc(C(=O)NCc3cccnc3)sc21 | 43.6 | 0.5 | 0.6 | 1.5 | 54.9*
S=C(c1ccc(-c2ccccc2Cl)o1)N1CCOCC1 | 44.3 | 1.5 | 0.6 | 1 | -54.9
O=C(CSc1cccc2cccnc12)N1CCCC1 | 21.7 | 1.3 | 0.8 | 1.1 | -26.8
Cc1cc(NC(=O)c2cc(C(C)C)on2)nn1Cc1ccc(Cl)cc1 | 65.0* | 0.6 | 0.3 | 1.2 | 40.2
CCn1cc([N+](=O)[O-])c(C(=O)Nc2ccc3c(c2)OCCO3)n1 | 48.9 | 1 | 0.5 | 1 | 4.3
CC(NC(=O)N(Cc1ccccc1)Cc1ccc2c(c1)OCO2)(C(F)(F)F)C(F)(F)F | 85.9* | 0.1 | 0.1 | 0.8 | 92.9*
C=CCn1c(SCC(=O)NCc2cccs2)nnc1C1CCCCC1 | 25.7 | 0.9 | 0.7 | 0.9 | 14.9
Cc1ccc(C)c(N(CC(=O)NCCC2=CCCCC2)S(C)(=O)=O)c1 | 30.6 | 0.6 | 0.7 | 1.2 | 36.5
CCOC(=O)C1=C(C)NC(=O)NC1c1cccc(OC)c1OCc1ccccc1Cl (centres undefined) | 24.1 | 0.9 | 0.8 | 0.9 | 9.3
Cc1c(-c2ccccc2)nc2ccccc2c1C(=O)Oc1ccc([N+](=O)[O-])cc1 | -1.4 | 0.8 | 1 | 0.9 | 16.8
COc1ccnc(NCc2cccnc2)c1C#N | 13.4 | 0.9 | 0.9 | 1.1 | 5.4
O=C(Cc1ccc(Cl)cc1)Nc1ccccc1CO | 55.0* | 0.9 | 0.4 | 0.9 | 6.4
COc1ccc2nc(NC(=O)CSc3nc(C)cc(C)n3)sc2c1 | 89.9* | 0.2 | 0.1 | 1.6 | 84.2*
CC(=O)C1=C(C)OC(N)=C(C#N)C1c1ccco1 (centres undefined) | 36.5 | 1 | 0.6 | 1.1 | -3.9
CN(C)c1nc(N)nc(CSc2nc3cc(Cl)ccc3o2)n1 | -1.7 | 1.6 | 1 | 1.1 | -55.5
O=C(COC(=O)Cc1ccc(S(=O)(=O)N2CCOCC2)s1)Nc1ccc2c(c1)OCO2 | 8.1 | 0.8 | 0.9 | 1.1 | 20.9
CCOC(=O)C1=C(C)Nc2ncnn2C1/C=C/c1ccccc1 (centres undefined) | 57.0* | 0.4 | 0.4 | 1 | 62.9*
O=C(NCCC1=CCCCC1)C1CCN(S(=O)(=O)c2cccs2)CC1 | 25.6 | 0.6 | 0.7 | 1.1 | 44.6
Cn1c(CNc2ccccn2)c(C#N)c2ccccc21 | 75.3* | 0.9 | 0.2 | 0.8 | 11.3
COC(=O)c1nn(-c2ccc(OC)cc2)c(=O)cc1Oc1cccc(Cl)c1 | 12.3 | 1 | 0.9 | 1 | 0.5
Cn1c(=O)oc2cc(S(=O)(=O)N3CCCC(C(=O)N4CCn5c4nc4ccccc45)C3)ccc21 (centres undefined) | -19.0 | 1.1 | 1.2 | 1 | -6.1
SMILES | CYP2C19 inh | CYP2C9 act | CYP2C19 activ | PLAP activator | CYP2C9 inhib
O=C(CCc1ccc(S(=O)(=O)N2CCOCC2)cc1)NCCc1ccccn1 | 6.4 | 0.8 | 0.9 | 1 | 20.5
COc1ccc(CCNC(=O)COc2ccc(S(=O)(=O)NC(C)C)cc2Cl)cc1OC | 64.9* | 0.1 | 0.4 | 1.2 | 86.0*
Cn1c(=O)n(CC(=O)NCc2cccnc2)c2ccccc21 | -5.0 | 1.1 | 1.1 | 0.8 | -10.1
Cc1snc(SCC(=O)N/N=C(\N)COc2ccc(F)cc2)c1C#N | -22.5 | 1.1 | 1.2 | 1.3 | -6.8
COc1ccc(NC(=O)CSc2nc3c(c(=O)n2-c2ccc(F)cc2)SCC3)c(OC)c1 | 73.1* | 0.2 | 0.3 | 1.2 | 79.6*
C=CCn1c(Cc2cccs2)nnc1SC/C=C/c1ccccc1 | 70.1* | 0.4 | 0.3 | 1.1 | 57.7*
O=C1CC(c2cccc(Cl)c2)Cc2nc(N3CCN(c4ccccc4)CC3)ncc21 (centres undefined) | 8.5 | 0.7 | 0.9 | 0.8 | 34.0
